Test results: PubChem BioAssay (NCATS)
A number with no mark means an inactive call. Records with an inconclusive call do not appear. The source made the active and inactive calls.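 Rule for the calls, unless noted: active = compounds whose dose series gives a full or clear partial fitted curve of increased nuclear translocation; inconclusive = weak partial curve or effect only at the top dose; inactive = no dose-dependent translocation response.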

Legend:
[1] = Stat Signaling Pathway (AID 446; active = well fitted curve in either direction with a large enough effect, not every such curve was filed as active;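 note: ME-180 cervical cancer cells given 40 pM IL-6 alongside compound; SIE-controlled beta-lactamase reporter measured as 460/530 nm FRET emission ratio; % is set by controls: 0 for no effect and ±100 for the full control effect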); conditions: ME-180 (cervical carcinoma) SIE beta-lactamase reporter, IL-6 stimulated, 5 h; at 17.2 µM (top of the series) unless noted
In short: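 Overnight-plated ME-180 cells bearing a STAT Inducible Element beta-lactamase reporter; 5 h co-exposure to compound and 40 pM IL-6; values normalized to 300 pM IL-6 and 125 nM JAK inhibitor controls.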

[2] = target: Glucocorticoid receptor (Homo sapiens) (UniProt P04150); experiment: GR-GFP Redistribution (AID 450); note: potency is the fitted concentration of half-maximal effect
Chain of Glucocorticoid receptor (Homo sapiens) (P04150 whole entry, looked up): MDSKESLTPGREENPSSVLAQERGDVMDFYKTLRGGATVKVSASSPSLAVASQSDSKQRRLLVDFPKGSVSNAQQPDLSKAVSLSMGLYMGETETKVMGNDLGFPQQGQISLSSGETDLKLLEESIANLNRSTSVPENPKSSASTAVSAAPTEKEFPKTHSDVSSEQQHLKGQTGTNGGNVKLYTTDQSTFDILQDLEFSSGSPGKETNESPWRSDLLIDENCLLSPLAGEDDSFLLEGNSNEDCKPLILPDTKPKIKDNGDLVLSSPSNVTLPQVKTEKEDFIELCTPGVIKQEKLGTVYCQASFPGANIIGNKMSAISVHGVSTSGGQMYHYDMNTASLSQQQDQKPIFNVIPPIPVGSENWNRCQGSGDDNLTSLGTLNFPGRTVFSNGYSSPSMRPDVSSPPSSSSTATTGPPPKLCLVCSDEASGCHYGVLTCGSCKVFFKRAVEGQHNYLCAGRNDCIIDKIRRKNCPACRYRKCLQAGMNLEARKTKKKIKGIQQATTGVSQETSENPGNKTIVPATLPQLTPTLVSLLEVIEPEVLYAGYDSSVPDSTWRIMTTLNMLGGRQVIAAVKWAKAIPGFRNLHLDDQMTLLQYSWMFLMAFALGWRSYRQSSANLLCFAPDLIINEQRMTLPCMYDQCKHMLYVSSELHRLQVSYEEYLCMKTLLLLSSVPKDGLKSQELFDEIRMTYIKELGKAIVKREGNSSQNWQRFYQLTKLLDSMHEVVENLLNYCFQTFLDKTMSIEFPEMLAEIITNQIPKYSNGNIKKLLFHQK

COc1cccc(-c2nc(N3CCCCC3)c3ccccc3n2)c1O
activity, negative = inhibition [1]: -5.07% | Potency [2]: > 20.6 µM

N#Cc1nc(COc2ccc(Br)cc2)oc1N1CCCC1
activity, negative = inhibition [1]: 3.52% | Potency [2]: > 20.6 µM

COc1cccc(-c2nc(N3CCN(Cc4ccccc4)CC3)c3ccccc3n2)c1O
activity, negative = inhibition [1]: 9.62% | Potency [2]: > 20.6 µM

CC1(C)Cc2c(sc3c2C2=NCCN2C=N3)CS1
activity, negative = inhibition [1]: 5.3% | Potency [2]: > 20.6 µM

Cc1ccccc1-n1c(=O)/c(=C\c2ccco2)s/c1=C(/C#N)C(=O)Nc1ccccc1
activity, negative = inhibition [1]: -25.9% | Potency [2]: > 20.6 µM

Fc1ccccc1-c1nc(N2CCCCC2)c2ccccc2n1
activity, negative = inhibition [1]: -21.5% | Potency [2]: > 20.6 µM

Cc1coc2c(O)cc3c(c12)OC1(N2CCCCC2)C(=O)NCCCC31 (centres undefined)
activity, negative = inhibition [1]: -21.8% | Potency [2]: > 20.6 µM

CCCSc1nnc2n(C)c(=O)c3c4c(sc3n12)CCC4
activity, negative = inhibition [1]: -5.35% | Potency [2]: > 20.6 µM

CCN1CCc2c(C#N)c(N3CCCCC3)nc(NCc3ccccc3)c2C1
activity, negative = inhibition [1]: 5.55% | Potency [2]: > 20.6 µM

COC(=O)CC1=C(C(=O)OC)C(c2ccncc2)C(C#N)=C(N)O1 (centres undefined)
activity, negative = inhibition [1]: 0.288% | Potency [2]: > 20.6 µM

CSc1nc2[nH]c3c(c2c2ncnn12)CCCC3
activity, negative = inhibition [1]: -26.5% | Potency [2]: > 20.6 µM

Nc1c2c(nc3ccccc13)N(c1ccccc1)CC2
activity, negative = inhibition [1]: 9.15% | Potency [2]: > 20.6 µM

C=CCc1cccc(CNc2nc3ccccc3n2C(C)C)c1O
activity, negative = inhibition [1]: -22.2% | Potency [2]: > 20.6 µM

CC1(C)Cc2c(c(N3CCOCC3)nc3sc4c(NCc5ccco5)nnnc4c23)CS1
activity, negative = inhibition [1]: -26.9% | Potency [2]: > 20.6 µM

CCCOc1ccc(Cl)cc1CN1CCOCC1
activity, negative = inhibition [1]: 8.53% | Potency [2]: > 20.6 µM

O=C(O)CCc1cc(I)c(Oc2ccc(O)c(I)c2)c(I)c1
activity, negative = inhibition [1]: -5.45% | Potency [2]: > 20.6 µM

COc1cc(C(=O)OCCN2CCCCC2)ccc1O
activity, negative = inhibition [1]: 4.68% | Potency [2]: > 20.6 µM

N#CC(C(=O)Nc1ccc(Cl)c(Cl)c1)=C1Nc2ccccc2N1
activity, negative = inhibition [1]: -4.82% | Potency [2]: > 20.6 µM

CCOC(=O)c1c(C)n(C)c2ccc(O)c(CN3CCCCC3)c12
activity, negative = inhibition [1]: 18.3% | Potency [2]: > 20.6 µM

CCOc1ccc(C2=Nn3c(nnc3-c3ccccc3OC)SC2)cc1
activity, negative = inhibition [1]: -10.6% | Potency [2]: > 20.6 µM

Cc1cc(C)n(S(=O)(=O)/C=C/c2ccccc2)n1
activity, negative = inhibition [1]: -7.25% | Potency [2]: > 20.6 µM

COc1ccc(OC)c(NC(=O)CSC2=C(C#N)C(c3ccco3)C3=C(CCCC3=O)N2)c1 (centres undefined)
activity, negative = inhibition [1]: -3.42% | Potency [2]: > 20.6 µM

CCN(CC)c1ccc(-c2nn3c(-c4cccnc4)nnc3s2)cc1
activity, negative = inhibition [1]: -29.8% | Potency [2]: > 20.6 µM

N#C/C(=N\O)c1nc(-c2ccccc2)cs1
activity, negative = inhibition [1]: 9.7% | Potency [2]: > 20.6 µM

Cc1cccc(C)c1OCC(=O)Nc1cccc(-c2nnc(-c3ccccc3)o2)c1
activity, negative = inhibition [1]: -9.86% | Potency [2]: > 20.6 µM

Cc1cc(/C=c2/sc3nc4ccccc4n3c2=O)c(C)n1-c1ccccn1
activity, negative = inhibition [1]: -5.6% | Potency [2]: > 20.6 µM

Cc1cc(N2C(=O)C(=O)/C(=C(/O)c3ccc(F)cc3)C2c2ccc(F)cc2)no1 (centres undefined)
activity, negative = inhibition [1]: -24.4% | Potency [2]: > 20.6 µM

Clc1ccccc1CN(Cc1ccccc1)c1ncnc2nc[nH]c12
activity, negative = inhibition [1]: -10.3% | Potency [2]: > 20.6 µM

N#Cc1ccc(-c2ccc(OCC(O)Cn3nnc4ccccc43)cc2)cc1 (centres undefined)
activity, negative = inhibition [1]: -29.1% | Potency [2]: > 20.6 µM

CCc1[nH]nc2c1C(c1ccc(Br)s1)C(C#N)=C(N)O2 (centres undefined)
activity, negative = inhibition [1]: -17.3% | Potency [2]: > 20.6 µM

CCC(=O)Oc1ccc(/C(CC)=C(\CC)c2ccc(OC(=O)CC)cc2)cc1
activity, negative = inhibition [1]: -21.2% | Potency [2]: > 20.6 µM

COc1ccc(CNc2oc(COc3ccc(Cl)cc3)nc2C#N)cc1
activity, negative = inhibition [1]: -26.7% | Potency [2]: > 20.6 µM

Cc1ccc2nc(C(F)(F)F)c(C#N)c(N)c2c1
activity, negative = inhibition [1]: -100% (active) | Potency [2]: > 20.6 µM

CN1Cc2c(N3CCOCC3)nc(SCc3ccccc3)c(C#N)c2CC1(C)C
activity, negative = inhibition [1]: -1.83% | Potency [2]: > 20.6 µM

CCOC(=O)CC(=O)CSc1nc(N)c(C#N)c(-c2ccc(Cl)cc2)c1C#N
activity, negative = inhibition [1]: -16.4% | Potency [2]: > 20.6 µM

CCOC(=O)c1[nH]c2cc3c(cc2c1NC(=O)CN1CCCCC1C)OCO3 (centres undefined)
activity, negative = inhibition [1]: -10.3% | Potency [2]: > 20.6 µM

N#CC1=C(SCc2ccccc2)NC2=C(C(=O)CCC2)C1c1ccc2c(c1)OCO2 (centres undefined)
activity, negative = inhibition [1]: -5.66% | Potency [2]: > 20.6 µM

CN(CCCCCNC(=O)/C=N/O)Cc1ccccc1
activity, negative = inhibition [1]: 9.45% | Potency [2]: > 20.6 µM

Cc1nc(SCC(=O)c2ccccc2)c(C#N)c(-c2ccco2)c1C(=O)NCc1ccco1
activity, negative = inhibition [1]: -21.3% | Potency [2]: > 20.6 µM

O=c1c2sc3nc(N4CCOCC4)c4c(c3c2ncn1Cc1ccco1)CCCC4
activity, negative = inhibition [1]: -14.9% | Potency [2]: > 20.6 µM

COc1cc(C2C(C#N)=C(N)Oc3cc(N)ccc32)cc(OC)c1OC (centres undefined)
activity, negative = inhibition [1]: -20.2% | Potency [2]: > 20.6 µM

COC(=O)c1cccc(Nc2cc(C)nc(-c3ccccc3O)n2)c1
activity, negative = inhibition [1]: -15.1% | Potency [2]: > 20.6 µM

COc1ccc(Nc2cc(C)nc(-n3nc(C)cc3C)n2)cc1
activity, negative = inhibition [1]: -13% | Potency [2]: > 20.6 µM

N#Cc1ccc(-c2ccco2)nc1SCC(=O)c1ccc(Cl)cc1
activity, negative = inhibition [1]: -9.2% | Potency [2]: > 20.6 µM

CCCc1nn(C)c2c1C(c1cccnc1)C(C#N)=C(N)O2 (centres undefined)
activity, negative = inhibition [1]: 4.95% | Potency [2]: > 20.6 µM

C=CCOc1nc(-c2ccncc2)nc2ccccc12
activity, negative = inhibition [1]: 12.7% | Potency [2]: > 20.6 µM

CCOc1ccc(/C(O)=C2/C(=O)C(=O)N(c3cc(C)on3)C2c2ccc(C(=O)OC)cc2)cc1 (centres undefined)
activity, negative = inhibition [1]: -18.4% | Potency [2]: > 20.6 µM
